Test results as given in ChEMBL document CHEMBL3988442, “University of Dundee, Small-Polar-MMV Screening Library” (2021).
For some assays here: Entries with a potency or affinity are not part of this list.

Key:
Parameters in all cases: scale not given: direction of the effect not stated beside the values
[1] = target: Protein translocase subunit SecA (Escherichia coli (strain K12)) (UniProt P10408); experiment: Assay to Identify E. coli SecA ATPase Inhibitors; format: functional; conditions: 30 µM
[2] = target: T1, Ubiquitin-activating enzyme e1, putative (Leishmania donovani (strain BPK282A1)) (UniProt E9BSI1); experiment: Leishmania donovani Ubiquitin Activating Enzyme (LdE1); format: functional; conditions: 30 µM
T1 sequence (whole entry): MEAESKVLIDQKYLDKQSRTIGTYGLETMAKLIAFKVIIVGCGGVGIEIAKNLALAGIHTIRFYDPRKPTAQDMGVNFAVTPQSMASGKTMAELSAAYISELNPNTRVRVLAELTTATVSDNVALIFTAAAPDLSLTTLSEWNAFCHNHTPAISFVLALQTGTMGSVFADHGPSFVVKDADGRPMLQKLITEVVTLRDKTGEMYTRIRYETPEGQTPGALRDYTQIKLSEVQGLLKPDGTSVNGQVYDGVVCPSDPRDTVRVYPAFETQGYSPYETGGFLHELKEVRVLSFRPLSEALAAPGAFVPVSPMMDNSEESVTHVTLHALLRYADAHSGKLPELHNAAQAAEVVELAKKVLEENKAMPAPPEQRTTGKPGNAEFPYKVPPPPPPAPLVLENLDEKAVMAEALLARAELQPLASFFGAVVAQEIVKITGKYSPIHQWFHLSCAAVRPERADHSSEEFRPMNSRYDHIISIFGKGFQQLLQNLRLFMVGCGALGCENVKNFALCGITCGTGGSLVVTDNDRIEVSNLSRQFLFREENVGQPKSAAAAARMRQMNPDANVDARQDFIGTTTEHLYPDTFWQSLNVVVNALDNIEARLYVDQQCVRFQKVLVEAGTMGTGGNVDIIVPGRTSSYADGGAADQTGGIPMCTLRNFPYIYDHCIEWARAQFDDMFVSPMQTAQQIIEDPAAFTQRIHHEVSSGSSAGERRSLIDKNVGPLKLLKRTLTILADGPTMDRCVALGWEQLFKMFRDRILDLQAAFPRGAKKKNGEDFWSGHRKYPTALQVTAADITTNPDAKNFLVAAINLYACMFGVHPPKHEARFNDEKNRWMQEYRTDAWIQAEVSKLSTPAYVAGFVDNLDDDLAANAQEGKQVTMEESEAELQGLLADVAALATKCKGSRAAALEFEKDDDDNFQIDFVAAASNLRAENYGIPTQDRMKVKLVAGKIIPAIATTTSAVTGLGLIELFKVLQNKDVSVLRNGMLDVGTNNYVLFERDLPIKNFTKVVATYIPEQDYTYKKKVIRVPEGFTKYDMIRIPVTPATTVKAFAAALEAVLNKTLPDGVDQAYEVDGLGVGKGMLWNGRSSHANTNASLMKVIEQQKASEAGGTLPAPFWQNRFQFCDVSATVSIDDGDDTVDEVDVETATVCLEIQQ

[3] = target: Sialic acid-binding Ig-like lectin 9 (Homo sapiens) (UniProt Q9Y336); experiment: Hs-Siglec9 ALPHAscreen SOP 20170721; conditions: 10 µM
Trypanosoma cruzi = experiment: Trypanosoma cruzi phosphomannomutase and mannose-1-phosphate guanylyltransferase assay; format: functional; conditions: 10 µM
[4] = target: T2, Arginase-2, mitochondrial (Homo sapiens) (UniProt P78540); experiment: in vitro enzyme assay to detect the production of urea directly proportional to the activity of Arginase II; format: functional; conditions: 33.3 µM; note: in the data most compounds retested in dose-response had high values
T2 sequence (whole entry): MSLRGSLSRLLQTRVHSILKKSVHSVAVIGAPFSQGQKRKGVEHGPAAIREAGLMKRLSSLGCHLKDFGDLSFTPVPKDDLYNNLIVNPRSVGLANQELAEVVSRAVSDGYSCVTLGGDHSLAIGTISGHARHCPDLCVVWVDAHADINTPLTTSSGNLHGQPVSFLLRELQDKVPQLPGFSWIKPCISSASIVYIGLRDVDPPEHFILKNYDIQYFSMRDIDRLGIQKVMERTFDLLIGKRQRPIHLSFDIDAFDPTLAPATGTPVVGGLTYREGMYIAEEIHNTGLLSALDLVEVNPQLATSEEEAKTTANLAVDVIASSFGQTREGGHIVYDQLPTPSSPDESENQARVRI

[5] = target: T3, Proteasome subunit beta (Trypanosoma cruzi) (UniProt O96673); experiment: Trypanosoma cruzi proteasome chymotrypsin-like activity (TcProtChymo) assay.; note: in the data most compounds retested in dose-response had high values; format: functional; conditions: 9.37 µM
T3 sequence (whole entry): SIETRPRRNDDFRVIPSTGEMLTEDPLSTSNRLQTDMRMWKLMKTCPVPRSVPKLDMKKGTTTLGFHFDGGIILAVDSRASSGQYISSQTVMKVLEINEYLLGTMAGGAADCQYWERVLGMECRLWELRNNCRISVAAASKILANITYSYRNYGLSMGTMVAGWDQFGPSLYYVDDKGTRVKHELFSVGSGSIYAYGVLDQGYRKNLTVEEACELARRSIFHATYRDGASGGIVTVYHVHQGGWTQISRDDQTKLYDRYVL

Homo sapiens = species on record: Homo sapiens; experiment: To identify inhibition of the IFN signalling (Jak-Stat) pathway via expression of an eGFP reporter gene under the control of an IFN-stimulated response element (ISRE) containing MxA promoter.; format: functional; conditions: 30 µM
[6] = target: T4, Tyrosyl-tRNA synthetase, putative (Trypanosoma cruzi (strain CL Brener)) (UniProt Q4DSP6); experiment: Trypanosoma cruzi tyrosyl tRNA synthetase (TcYRS) _High Tyrosine SOP; format: functional; conditions: 30 µM; note: in the data most compounds retested in dose-response had high values
T4 sequence (whole entry): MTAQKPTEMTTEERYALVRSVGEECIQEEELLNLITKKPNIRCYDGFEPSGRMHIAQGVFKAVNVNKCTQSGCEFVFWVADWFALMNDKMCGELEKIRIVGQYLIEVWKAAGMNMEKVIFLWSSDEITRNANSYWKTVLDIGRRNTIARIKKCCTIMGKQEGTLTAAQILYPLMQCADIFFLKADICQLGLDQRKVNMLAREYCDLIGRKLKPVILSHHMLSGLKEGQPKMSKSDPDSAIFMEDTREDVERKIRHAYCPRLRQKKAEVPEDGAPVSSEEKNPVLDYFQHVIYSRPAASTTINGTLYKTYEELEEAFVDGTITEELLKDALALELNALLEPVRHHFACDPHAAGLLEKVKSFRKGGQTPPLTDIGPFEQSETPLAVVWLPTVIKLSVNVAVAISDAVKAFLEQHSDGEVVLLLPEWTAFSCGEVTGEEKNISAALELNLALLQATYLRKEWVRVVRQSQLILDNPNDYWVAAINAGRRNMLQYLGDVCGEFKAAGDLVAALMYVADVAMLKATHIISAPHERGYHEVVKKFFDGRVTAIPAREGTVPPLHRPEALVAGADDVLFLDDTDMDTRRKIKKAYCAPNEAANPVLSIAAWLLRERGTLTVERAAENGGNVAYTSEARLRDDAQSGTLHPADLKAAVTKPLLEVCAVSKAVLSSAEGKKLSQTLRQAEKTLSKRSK

[7] = target: T4, Tyrosyl-tRNA synthetase, putative (Trypanosoma cruzi (strain CL Brener)); experiment: Trypanosoma cruzi tyrosyl tRNA synthetase (TcYRS) SOP; format: functional; conditions: 30 µM
[8] = target: Chromo domain-containing protein 1 (Saccharomyces cerevisiae (strain ATCC 204508 / S288c) (Baker's yeast)) (UniProt P32657); experiment: ScCHD-1 Enzyme Inhibition Assay; format: functional; conditions: 30 µM; note: in the data most compounds retested in dose-response had high values
Chromo domain-containing protein 1 (Saccharomyces cerevisiae (strain ATCC 204508 / S288c) (Baker's yeast)), sequence (P32657 whole entry, the tested form may be a part): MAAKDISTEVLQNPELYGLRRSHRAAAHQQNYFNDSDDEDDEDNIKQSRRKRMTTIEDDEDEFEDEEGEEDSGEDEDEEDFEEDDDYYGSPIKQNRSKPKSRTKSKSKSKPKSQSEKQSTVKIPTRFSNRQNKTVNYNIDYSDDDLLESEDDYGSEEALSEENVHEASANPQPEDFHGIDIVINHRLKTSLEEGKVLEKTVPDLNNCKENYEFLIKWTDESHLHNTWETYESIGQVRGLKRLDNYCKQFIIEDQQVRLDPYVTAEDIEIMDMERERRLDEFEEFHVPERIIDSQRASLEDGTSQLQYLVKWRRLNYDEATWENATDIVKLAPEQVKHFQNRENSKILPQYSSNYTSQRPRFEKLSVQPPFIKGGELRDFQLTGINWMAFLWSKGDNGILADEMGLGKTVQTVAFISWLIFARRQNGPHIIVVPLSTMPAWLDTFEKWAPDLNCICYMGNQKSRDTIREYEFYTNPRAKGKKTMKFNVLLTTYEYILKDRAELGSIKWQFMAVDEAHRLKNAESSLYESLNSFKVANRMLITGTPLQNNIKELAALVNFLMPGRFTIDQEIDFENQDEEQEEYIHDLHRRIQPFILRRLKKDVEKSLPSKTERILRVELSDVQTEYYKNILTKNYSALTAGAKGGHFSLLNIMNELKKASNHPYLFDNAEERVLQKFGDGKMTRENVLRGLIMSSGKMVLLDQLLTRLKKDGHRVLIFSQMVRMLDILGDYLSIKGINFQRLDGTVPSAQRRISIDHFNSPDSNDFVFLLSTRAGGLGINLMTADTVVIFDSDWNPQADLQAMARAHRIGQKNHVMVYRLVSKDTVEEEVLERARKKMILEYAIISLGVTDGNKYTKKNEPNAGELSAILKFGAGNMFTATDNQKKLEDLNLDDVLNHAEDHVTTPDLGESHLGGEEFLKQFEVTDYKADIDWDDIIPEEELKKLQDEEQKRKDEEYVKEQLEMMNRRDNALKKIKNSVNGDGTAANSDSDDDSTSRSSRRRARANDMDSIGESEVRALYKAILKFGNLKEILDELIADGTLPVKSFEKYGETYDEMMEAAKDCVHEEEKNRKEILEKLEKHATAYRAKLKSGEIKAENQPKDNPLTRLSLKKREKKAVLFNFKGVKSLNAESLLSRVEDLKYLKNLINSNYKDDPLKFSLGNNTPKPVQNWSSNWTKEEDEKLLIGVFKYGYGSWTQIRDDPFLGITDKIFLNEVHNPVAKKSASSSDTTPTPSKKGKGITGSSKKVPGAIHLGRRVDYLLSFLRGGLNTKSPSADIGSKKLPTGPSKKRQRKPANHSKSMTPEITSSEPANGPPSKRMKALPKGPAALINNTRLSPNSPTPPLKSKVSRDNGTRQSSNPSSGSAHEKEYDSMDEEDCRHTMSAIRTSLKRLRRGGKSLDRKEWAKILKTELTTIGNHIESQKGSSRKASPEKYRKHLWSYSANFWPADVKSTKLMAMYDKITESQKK

Protein translocase subunit SecA (Escherichia coli (strain K12)), sequence (P10408 whole entry): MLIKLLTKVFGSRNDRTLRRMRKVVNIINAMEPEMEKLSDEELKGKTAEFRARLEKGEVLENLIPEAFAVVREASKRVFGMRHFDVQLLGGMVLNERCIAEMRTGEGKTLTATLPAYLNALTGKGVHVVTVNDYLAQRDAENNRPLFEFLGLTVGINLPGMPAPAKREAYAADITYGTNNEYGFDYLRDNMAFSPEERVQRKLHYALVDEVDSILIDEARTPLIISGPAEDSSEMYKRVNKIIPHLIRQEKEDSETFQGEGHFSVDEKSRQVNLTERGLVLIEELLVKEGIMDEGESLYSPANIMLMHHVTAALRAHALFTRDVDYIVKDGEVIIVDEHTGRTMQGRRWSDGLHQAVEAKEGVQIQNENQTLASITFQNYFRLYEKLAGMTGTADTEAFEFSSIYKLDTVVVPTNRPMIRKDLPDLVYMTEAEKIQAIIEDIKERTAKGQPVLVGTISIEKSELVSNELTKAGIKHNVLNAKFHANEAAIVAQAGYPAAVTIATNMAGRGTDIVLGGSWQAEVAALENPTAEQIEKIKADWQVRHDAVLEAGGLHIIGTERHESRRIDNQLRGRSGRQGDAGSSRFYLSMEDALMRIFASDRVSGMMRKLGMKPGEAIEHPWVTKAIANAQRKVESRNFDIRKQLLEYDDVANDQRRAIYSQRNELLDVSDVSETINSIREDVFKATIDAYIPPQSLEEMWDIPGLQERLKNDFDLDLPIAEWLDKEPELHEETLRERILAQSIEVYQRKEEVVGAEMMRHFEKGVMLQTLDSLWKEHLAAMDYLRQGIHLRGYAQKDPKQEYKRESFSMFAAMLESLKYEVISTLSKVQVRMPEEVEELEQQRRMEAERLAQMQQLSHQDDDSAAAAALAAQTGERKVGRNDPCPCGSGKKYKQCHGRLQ
Sialic acid-binding Ig-like lectin 9 (Homo sapiens), sequence (Q9Y336 whole entry): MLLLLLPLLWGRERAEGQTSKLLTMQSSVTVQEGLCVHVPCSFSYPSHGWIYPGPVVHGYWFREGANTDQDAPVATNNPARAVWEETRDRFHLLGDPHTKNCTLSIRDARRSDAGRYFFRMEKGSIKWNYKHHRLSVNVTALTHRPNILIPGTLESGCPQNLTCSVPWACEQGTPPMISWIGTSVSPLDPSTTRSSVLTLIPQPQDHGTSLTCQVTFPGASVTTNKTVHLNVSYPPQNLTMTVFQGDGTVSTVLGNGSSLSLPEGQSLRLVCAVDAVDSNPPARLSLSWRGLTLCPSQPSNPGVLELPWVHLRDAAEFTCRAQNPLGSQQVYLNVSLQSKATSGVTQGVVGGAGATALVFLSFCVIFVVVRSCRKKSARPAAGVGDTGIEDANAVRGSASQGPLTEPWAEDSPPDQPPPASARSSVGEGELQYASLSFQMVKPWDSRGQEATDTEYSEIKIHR

SMILES	Percent Effect [1] [%]	Percent Effect [2] [%]	Percent Effect [3] [%]	Percent Effect (Trypanosoma cruzi) [%]	Percent Effect [4] [%]	Percent Effect [5] [%]	Percent Effect (Homo sapiens) [%]	Percent Effect [6] [%]	Percent Effect [7] [%]	Percent Effect [8] [%]
Cn1cnc2c1CCN(Cc1csc(-c3ccsc3)n1)C2	-0.725	0	-11.7	-1.41	3.69	13.2	27.3	11	13.2	25
Cn1cnc2c1CCN(CCCc1ccccc1)C2	-5.94	2.67	4.07	5.62	-3.55	4.16	23.4	7.89	12.8	-10.6
Cc1ccccc1CN(C)Cc1nc2c(cnn2C)c(=O)[nH]1	-0.754	10.3	-3.07	1.41	-0.82	16.8	7.6	8.13	18.1	-3.59
O=C(C1CC=CC1)N1CCC2(CC1)CN(Cc1ccccn1)CCO2	-2.34	1.3	-0.373	2.63	-4.86	5.74	-19	1.58	5.13	3.73
O=C(NCC1CCOC1)c1ccc(OCC(F)(F)F)nc1 (stereo not given)	-1.32	12.8	9.89	-4.98	2.46	6.91	25.9	3.35	10.8	-2.44
O=C1C(NCc2nnc3n2CCCC3)CCN1c1ccccc1 (stereo not given)	-2.98	10.3	-1.63	8.17	7.79	-2.99	18.5	3.35	13.2	-2.81
CCn1cc(CN(C)S(=O)(=O)c2cnn(CC)c2C)c(C)n1	39.4	14.7	-2.08	-0.986	3.1	15.3	39.3	2.12	10	-20.5
Cc1cc(C2CCCN2CCCS(=O)(=O)c2ccccc2)no1 (stereo not given)	-1.74	5.13	19.5	-1.41	-1.23	-8.11	8.46	3.35	8.43	-1.93
COCCN(C)C[C@@H]1CCC[C@@H]2CN(c3cc(OC)ncn3)C[C@@H]21	-6.04	3.9	-3.68	-1.27	-5.26	13.9	11.6	7.89	7.69	0.558
Cc1cccc(CN2C[C@@H]3COC[C@]3(CNC(=O)c3ccsc3)C2)n1	-7.55	9.09	-4.17	1.27	-3.64	22.3	-5.86	7.89	12.8	108
Cc1nc(-c2nnc[nH]2)sc1C(=O)N(Cc1cccnc1)C1CC1	-4.44	12.8	-5.72	6.67	-0.41	7.42	9.73	2.39	18.1	-6.07
Cc1nc(CNC(=O)NCC(O)c2ccc(F)cc2F)cs1 (stereo not given)	0.239	13.3	-2.61	-4.62	2.22	9.75	-4.09	8.95	15.4	-9.8
Cc1cc(C)n(CC2CCCCN2C(=O)c2cnn(C)c2)n1 (stereo not given)	-5.83	8	1.34	-5.22	-2.22	6.02	5.12	-0.526	2.56	-0.708
c1cc(CN2Cc3nnn(CC4CC4)c3C(COCC3CC3)C2)co1 (stereo not given)	-5.88	3.9	10.3	9.83	-8.1	9.62	-0.188	3.68	12.8	2.41
COCCCNc1nccc(-c2c[nH][nH]c2=O)n1	-1.57	8	-3.19	-6.63	-3.55	19.9	12.9	-1.58	0	-11.7
O=C(c1ccc(C(F)(F)F)nc1)N1CCCC(n2cncn2)C1 (stereo not given)	1.26	-5.13	-2.26	5.92	5.33	3.33	-13.8	-3.35	1.21	-3.39
CC(C)CC(=O)N1C[C@@H]2CCN(c3ncccn3)C[C@@H]2C1	-0.224	11.7	-0.117	0.375	-5.02	14.2	17.9	0	-10	-10.7
CC(C)N(C)CC(=O)N1CCCC(c2ccc(C(=O)O)cc2)C1 (stereo not given)	-7.71	5.41	3.58	8.44	-1.05	1.71	-11.9	7.98	17.1	-2.58
Cc1cccc(-c2noc(CN3CCc4nn(C)c(=O)cc4C3)n2)c1	-3.9	16	1.97	-0.201	3.55	0.424	14.8	-5.79	-15.4	4.01
Cc1ccc2oc(C(=O)N3CCCC(n4nc(C)cc4C)C3)cc2n1 (stereo not given)	-4.01	10.3	6.58	0.845	1.23	4.01	-2.91	4.31	13.2	3.09
